Measurements taken from PubChem BioAssay (NCATS).
Inconclusive results are not listed. The source made the active and inactive calls. The call rests on the fitted dose curve; in most records, active means well fitted cell-killing curve with a large enough effect; inconclusive means small, poorly fitted or top-dose-only effect, or effect the other way; inactive means no such curve, though single readings can be large or run the other way.

What was measured:
[1] = Viability qHTS for spleen associated tyrosine kinase inhibitor (SYKi) naive MV4-11 cells (AID 1963823); details: MV4-11 AML viability, CellTiter-Glo luminescence, 72 h; series mostly up to 45 µM; further: nearly all actives have a fitted effect of over 40% in size
Summary of the method: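 Luminescence from CellTiter-Glo, developed 10 min at room temperature, gave viability of MV4-11 cells never exposed to SYK inhibitor. Cells (500/well) had been incubated with compounds for 72 hr under standard culture conditions.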

[2] = Viability qHTS for spleen associated tyrosine kinase inhibitor (SYKi) drug resistant MV4-11 cells (AID 1963824); details: SYKi-resistant MV4-11 viability, CellTiter-Glo, 72 h; series mostly up to 45 µM; further: nearly all actives have a fitted effect of over 35% in size
Summary of the method: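 SYK inhibitor-resistant MV4-11 AML cells, 500 per well, added to predispensed compounds and incubated 72 hr at 37 C, 5% CO2. Viability measured by CellTiter-Glo luminescence after 10 min at room temperature.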
Potency means the concentration at half of the fitted maximal effect.

| Compound | Potency [1] | Potency [2] |
| --- | --- | --- |
| C[C@@H](CN1CCC2(CC1)C(=O)NCN2c1cccc(F)c1)NC(=O)c1ccc(Br)cc1 | 16400 nM (active) | 13000 nM (active) |
| CCC(C)(C#N)O[C@@H]1O[C@H](CO)[C@@H](O)[C@H](O)[C@H]1O (stereo not given in full) | inactive | inactive |
| COc1cc2cc(c1Cl)N(C)C(=O)C[C@H](OC(=O)C(C)C)[C@]1(C)O[C@@H]1[C@H](C)[C@@H]1C[C@@](O)(NC(=O)O1)[C@H](OC)/C=C/C=C(\C)C2 | inactive | inactive |
| C[C@]12CCC(=O)C=C1CC[C@@H]1[C@@H]2[C@@H](O)C[C@]2(C)C(=O)CC[C@@H]12 | inactive | inactive |
| C/C=C(\C)C(=O)O[C@H]1CC2C(=C1C)[C@H]1OC(=O)[C@](C)(O)[C@]1(O)[C@H](OC(=O)CCC)C[C@@]2(C)OC(C)=O (stereo not given in full) | 1780 nM (active) | 563 nM (active) |
| CCC(C)/C=C(C)/C=C/C1=CC2=C(Cl)C(=O)C(C)(OC(C)=O)C(=O)C2=CO1 (stereo not given) | inactive | 8050 nM (active) |
| C[C@]12CC[C@H](O[C@@H]3O[C@H](CO)[C@@H](O)[C@H](O)[C@H]3O[C@@H]3O[C@H](CO)[C@@H](O)[C@H](O)[C@H]3O)CC1=CC[C@@H]1[C@@H]2CC[C@]2(C)[C@@H](C3=CC(=O)OC3)CC[C@]12O | 6110 nM (active) | 4320 nM (active) |
| CC(=O)O[C@@H]1[C@H]2CC[C@H]3[C@@](C)(O)[C@@H]4C[C@H](O)C(C)(C)[C@@]4(O)[C@H](O)C[C@@]13C[C@@]2(C)O | inactive | inactive |
| Cc1cccc(NC(=O)N[C@H]2CN(C)c3ccccc3C(c3ccccc3)=N2)c1 | 25900 nM (active) | 16400 nM (active) |
| CC12CCC3C(CCC4(O)CC(O)CCC34C=O)C1(O)CCC2C1=CC(=O)OC1 (stereo not given) | 366 nM (active) | 231 nM (active) |
| C=C1[C@@H](C)[C@H]2[C@H](Cc3ccccc3)NC(=O)[C@]23OC(=O)/C=C/C(=O)CCC[C@@H](C)C/C=C/[C@H]3[C@@H]1O | 920 nM (active) | 920 nM (active) |
| CC[C@@]1(O)C(=O)OCc2c1cc1n(c2=O)Cc2cc3c(OC)cccc3nc2-1 | 14.3 nM (active) | 11.4 nM (active) |
| C=C(C)[C@@H]1[C@H]2OC(=O)[C@H]1[C@]1(O)C[C@H]3O[C@]34C(=O)O[C@H]2[C@]14C | inactive | inactive |
| Clc1ccc(N2C[C@H]3CC[C@@H](C2)N3)nn1 | inactive | inactive |
| C[C@]12CC[C@H](O)C[C@H]1CC[C@@H]1[C@@H]2[C@H](O)C(=O)[C@]2(C)[C@@H](c3ccc(=O)oc3)CC[C@]12O | 10.3 nM (active) | 9.2 nM (active) |
| Cc1c(N2C(=O)[C@@H]3[C@H](O)CCN3C2=O)ccc(C#N)c1Cl | inactive | inactive |
| CO[C@@H]1C[C@H](O[C@H]2CC[C@@]3(C)C(CCC4C3CC[C@]3(C)[C@@H](C5=CC(=O)OC5)[C@@H](OC(C)=O)CC43O)C2)O[C@H](C)[C@@H]1O[C@H]1O[C@H](CO[C@@H]2O[C@H](CO)[C@@H](O)[C@H](O)[C@H]2O)[C@@H](O)[C@H](O)[C@H]1O (stereo not given in full) | 310 nM (active) | 155 nM (active) |
| N#Cc1ccccc1-c1cc(-c2ccccn2)cn(-c2ccccc2)c1=O | inactive | inactive |
| CC12Cc3cn[nH]c3C=C1CCC1C2CCC2(C)C1CCC2(C)O (stereo not given) | 25900 nM (active) | 20600 nM (active) |
| CC1=CC2OC3CC(O)[C@](C)([C@@]2(C)C(O)C1=O)[C@]31CO1 (stereo not given in full) | 1840 nM (active) | 1840 nM (active) |
| CC(C)=CCC[C@]1(C)C=Cc2c(O)c3c(c(CC=C(C)C)c2O1)O[C@]12C(=C[C@@H]4CC1C(C)(C)O[C@@]2(C/C=C(/C)C(=O)O)C4=O)C3=O | 517 nM (active) | 461 nM (active) |
| Cc1ccc2c(c1)[C@H]1CN(C)CC[C@H]1N2C(=O)CSc1nnnn1-c1ccc(Cl)cc1 | inactive | inactive |
| CC(C)(C)[C@]1(O)C[C@@H]2OC(=O)C[C@@]23C(=O)O[C@@H]2OC(=O)[C@@H](O)[C@]213 | inactive | inactive |
| CC1=CC(=O)[C@@H](O)[C@@]2(C)C1C[C@H]1OC(=O)[C@H](O)[C@@]3(O)[C@@H](C)[C@@H](O)[C@H](O)C2[C@@]13C (stereo not given in full) | 2020 nM (active) | 1800 nM (active) |
| CCCN1CCO[C@H]2c3cc(O)ccc3OC[C@@H]21 | inactive | inactive |
